# In all, about 360,000 compounds went through this assay and about 1,300 (0.36%) were called active. The full list was thinned out, with actives kept by preference. Unmarked numbers belong to inactive results.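 How the source made its calls: active means inhibition above the mean of all tested compounds plus 3 SD (cut at about 70% in these data); inactive means the rest.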
# Target: Photoreceptor-specific nuclear receptor (Homo sapiens) (UniProt Q9Y5X4)
# Assay: NCOR release from NR2E3 in cells – cell-based, luminescence, CHO-S, Gal4-NCOR/VP16-NR2E3, primary screen (AID 602229);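 further: 0% = DMSO with NR2E3 transfected cells and 100% = cells lacking NR2E3 construct; higher means lower luciferase signal from less NR2E3 corepressor binding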
# Conditions: CHO-S Gal4-NCOR/VP16-NR2E3 two-hybrid, luciferase; at 3.98 µM; active compounds read high
# Photoreceptor-specific nuclear receptor (Homo sapiens), sequence (Q9Y5X4 whole entry, looked up, the tested form may be a part): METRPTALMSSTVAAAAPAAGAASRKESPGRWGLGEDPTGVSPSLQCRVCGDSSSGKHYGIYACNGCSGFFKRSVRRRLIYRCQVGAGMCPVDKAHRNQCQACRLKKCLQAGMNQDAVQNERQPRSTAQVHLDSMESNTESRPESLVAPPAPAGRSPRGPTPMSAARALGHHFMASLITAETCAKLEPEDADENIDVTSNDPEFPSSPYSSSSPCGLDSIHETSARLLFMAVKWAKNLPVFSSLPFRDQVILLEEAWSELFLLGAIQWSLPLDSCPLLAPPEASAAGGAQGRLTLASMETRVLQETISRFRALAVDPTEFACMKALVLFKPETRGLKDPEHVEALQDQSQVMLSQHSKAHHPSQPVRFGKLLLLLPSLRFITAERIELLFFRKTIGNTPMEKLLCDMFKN
row,Compound,inhibition of corepressor binding
1,CCc1cccc(NC(=O)COC(=O)C2CCN(c3ccc(C(F)(F)F)cn3)CC2)c1,-19.1%
2,O=C(CSc1ccccn1)N1CCN(S(=O)(=O)c2ccc(Cl)cc2)CC1,-21.8%
3,COc1cccc(CNS(=O)(=O)c2ccc3c(c2)CC(C)N3C(=O)C2CCC2)c1 (configuration not stated),87.5% (active)
4,COc1ccc(S(=O)(=O)Nc2ccc3oc(C)c(C(C)=O)c3c2)cc1,60.2%
5,CCCOc1ccc(Cc2c(Cl)nc(SC)nc2NC)cc1,92.3% (active)
6,COc1ccc(CC(=O)NC2CCSc3ccccc32)cc1OC (configuration not stated),-3.29%
7,COc1cccc(CNc2nc(NCc3ccccc3OC)nc3ccsc23)c1,54.7%
8,CCc1nnc(NC(=O)CSc2nc3c(c(=O)n2-c2ccccc2OC)SCC3)s1,-5.3%
9,COc1ccc(Nc2ncnc3ccc(Br)cc23)c(OC)c1,85.3% (active)
10,O=C(NCc1ccccc1)c1cccc(NC(=O)C2CCCCC2)c1,-12.6%
11,CCc1nc2ccc(C(=O)NC3CCN(Cc4ccccc4)CC3)cn2c1N(CC)CCOC,-6.67%
12,COc1cc(C(=O)NCc2nnc(SCC(=O)Nc3nc4ccc(C)cc4s3)o2)cc(OC)c1OC,-10.1%
13,O=C(Nc1ccccc1C(=O)N1CCCCCC1)c1ccccc1Cl,-5.45%
14,CCc1ccc(CNC(=O)CCc2nc(-c3cccs3)no2)cc1,-4.34%
15,NS(=O)(=O)c1cc(C(=O)NCCOc2ccccc2)c(Cl)cc1Cl,16%
16,O=S(=O)(Nc1ccc(-c2ccc(N3CCOCC3)nn2)cc1)c1cc(Cl)ccc1Cl,-41.5%
17,CCN(Cc1ccccc1)S(=O)(=O)c1cc2c3c(c1)CCN3C(=O)CC2,13.4%
18,Cc1ccc(-c2cnc(C(O)c3cc(Cl)cc(Cl)c3)[nH]2)cc1 (configuration not stated),-10.6%
19,O=C(Nc1nnc(-c2ccc(Cl)cc2)o1)c1ccccc1Br,-48%
20,C/C(=N\NC(=S)NCc1ccccc1)C1CCCCC1,14.7%
21,Cn1nccc1C(=O)NC1CCCc2c1cnn2-c1ccc(F)cc1F (configuration not stated),107% (active)
22,Cc1ccc(NS(=O)(=O)c2ccc(-c3coc(C)n3)cc2)c(C)c1,73.5% (active)
23,Cc1c(NC(=S)NCc2ccc(F)cc2)cccc1[N+](=O)[O-],-17.5%
24,OC[C@@H]1CN(Cc2ccc(-c3ccccc3)cc2)C[C@H](n2cnc3c(NC4CCCC4)ncnc32)O1,91.4% (active)

row,Compound,inhibition of corepressor binding
1,CS(=O)(=O)Nc1ccccc1N=C(c1ccccc1)c1ccccc1,7.7%
2,COc1ccc(OC)c(NC(=O)CN(C)CCOc2ccc(Br)cc2)c1,7.2%
3,COc1ccc(CC(=O)Nc2nc(-c3ccc(F)c(F)c3)cs2)cc1OC,103% (active)
4,Cc1ccc(NC(=O)C(C)Sc2nnc(C3CC3)n2C2CC2)cc1S(=O)(=O)N1CCOCC1 (configuration not stated),13%
5,Cc1ccsc1CNn1cnnc1SCc1ccccc1F,1.17%
6,C/C(=N\NC(=S)NCc1ccccc1)c1ccc(Cl)cc1,73.8% (active)
7,O=C(Nn1cnc2ccccc2c1=O)c1ccc([N+](=O)[O-])cc1Cl,-16.8%
8,COc1ccc(S(=O)(=O)N2CCN(c3ncnc4c(-c5ccccc5)nsc34)CC2)cc1,-27.3%
9,C=CCNC(=O)c1ccccc1SCc1c(C)noc1C,-20.3%
10,OC(c1ccc(Cl)cc1)c1ncc(-c2ccc(Cl)cc2)[nH]1 (configuration not stated),71.4% (active)
11,C=C(Br)CN1CCN(CC(=C)Br)CC1,-7.79%
12,Cc1ccc(S(=O)(=O)NC(C)C(=O)NCc2ccc(Cl)cc2)cc1 (configuration not stated),-5.53%
13,O=C(CC(NCCN1CCOCC1)C(=O)O)Nc1cccc(Cl)c1 (configuration not stated),5.57%
14,Cc1ccc(F)cc1NC(=O)CSCc1c(C)noc1C,-16.1%
15,O=C(CCc1ccc(S(=O)(=O)NC2CCCCC2)cc1)NCc1ccccc1,9.81%
16,CN(C)C(=S)N=c1ssc(=S)n1Cc1ccco1,91.5% (active)
17,COc1ccc(S(=O)(=O)NCCCCOc2ccc(Cl)cc2)cc1,96.7% (active)
18,O=C(NCc1ccccc1)C(=O)NCC1OCCN1S(=O)(=O)c1ccc(Br)cc1 (configuration not stated),10.3%
19,CCCOc1ccc(Cc2c(O)nc(SC)[nH]c2=O)cc1C,-21.5%
20,COc1ccc(N(C)S(=O)(=O)c2ccc3c(c2)CC(C)N3C(=O)C2CC2)c(OC)c1 (configuration not stated),-11.9%
21,CCOc1ccc(NC(=O)CN(C)C(=O)COc2cccc(CC)c2)cc1OCC,2.58%
22,COc1ccc(-n2nc(C(=O)Nc3cc(OC)c(OC)c(OC)c3)c3ccccc3c2=O)c(OC)c1,-8.33%
23,CCOc1ccccc1N1CCN(C(=O)c2ccc3[nH]c(C)c(C)c3c2)CC1,-57.3%
